PD-1 reversal – activators reversing PD-1 mediated T-cell inhibition | primary human CD4 T cells, PD-L1 beads, CellTiter-Glo 96 h | activation, % (no concentration beside the values) | 29,000 tested, under 10 active | AID 2316; call rule not given here
Shh pathway inh – blocks Sonic Hedgehog signaling. Shh-LIGHT2 Gli-luciferase reporter, 30 h. inhibition, % (concentration not given with the values). actives 2.1% (n = 22,000). AID 2313;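 active = mean inhibition across valid replicates above about 65%, limit read from the data; inconclusive = mean under the limit, yet half or more replicates past it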;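 also: pathway switched on by Shh-conditioned medium diluted 1 in 25 in low serum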
NOMO-1 viab – STK33 inhibitor candidate reducing NOMO-1 cell viability; NOMO-1 AML viability, CellTiter-Glo luminescence, 72 h; inhibition, % (test concentration not listed); actives 7.5% (n = 37,000); AID 2330; in the data active = inhibition above about 80%; inconclusive = no clear call, values can overlap the other calls
Numbers stand for hits; n = inactive; u = inconclusive; x = not tested or not shown. Most compounds without a hit are left out; they make up all but 7.7% or so of the library.

SMILES	PD-1 reversal	Shh pathway inh	NOMO-1 viab
CN(CC(=O)Nc1ccccc1C#N)S(=O)(=O)c1ccccc1	x	x	n
Cc1ccc(S(=O)(=O)Nc2ccc3c(c2)C(=O)N([C@H](C)CO)C[C@H](C)[C@H](CN(C)S(=O)(=O)c2ccc(C)cc2)OCCCC[C@@H](C)O3)cc1	n	x	95
Cc1ccc(NC(=O)CSc2nc(-c3ccccc3)c(-c3ccccc3)[nH]2)c(C)c1	x	x	n
NC(=O)COc1ccc(Br)cc1C1C2=C(CCCC2=O)NC2=C1C(=O)CCC2	n	x	n
O=C(/C=C/Oc1ccc(Cl)cc1)c1ccc(Br)cc1	n	n	117
Cc1ccc(S(=O)(=O)NCC(=O)Nc2ccccc2F)cc1	n	x	n
Cc1ccc(S(=O)(=O)Nc2ccc3c(c2)C(=O)N([C@H](C)CO)C[C@H](C)[C@@H](CN(C)Cc2ccc(C(=O)Nc4ccccc4N)cc2)O3)cc1	n	x	n
O=C1C(Cc2ccc(-c3nn[nH]n3)cc2)=C(c2ccccc2)S(=O)(=O)c2ccccc21	n	107	n
C[C@H](CO)N1C[C@H](C)[C@H](CN(C)S(=O)(=O)c2cccs2)Oc2c(NC(=O)C3CC3)cccc2C1=O	x	84.9	n
C[C@@H]1CCCCO[C@@H](CN(C)S(C)(=O)=O)[C@@H](C)CN([C@H](C)CO)C(=O)c2cc(NS(=O)(=O)c3ccc(F)cc3)ccc2O1	n	74	n
CCn1c(SCC(=O)Nc2cccc(C(F)(F)F)c2)nnc1-c1ccco1	n	x	n
C[C@@H]1CN([C@H](C)CO)C(=O)c2cccc(NC(=O)c3ccc(-c4nccs4)cc3)c2O[C@@H]1CN(C)Cc1ccccc1	n	n	n
COc1ccccc1N1CCN(CCC(=O)Nc2ccc(Br)c(C)c2)CC1	x	x	n
COc1ccc(S(=O)(=O)N(C)C[C@@H]2Oc3c(NC(=O)CCCCCC(=O)Nc4ccccc4N)cccc3C(=O)N([C@H](C)CO)C[C@H]2C)cc1	n	x	100.3
COc1cc2c(cc1NC(=O)CCCOc1ccccc1)oc1ccccc12	x	x	n
Cc1ccc(S(=O)(=O)N(C)C[C@@H]2Oc3c(NC(=O)CCCCCC(=O)Nc4ccccc4N)cccc3C(=O)N([C@@H](C)CO)C[C@H]2C)cc1	n	x	n
C[C@@H]1CN([C@@H](C)CO)C(=O)c2cccc(NC(=O)c3nc4ccccc4s3)c2O[C@@H]1CN(C)CC1CCCCC1	n	n	117
CCc1c(C#N)c(SCC(=O)c2c(C)[nH]c3ccccc23)nc2c1C(=O)CC(C)(C)C2	n	x	n
CC(C)(CCO[C@@H]1O[C@H](CO[C@@H]2OC[C@@H](O)[C@H](O)[C@H]2O)[C@@H](O)[C@H](O)[C@H]1O)C[C@@H]1C(C(=O)O)=CC[C@]2(C(=O)O)C1=CCC1[C@@]3(C)CC[C@H](O[C@@H]4O[C@H](CO[C@@H]5O[C@H](CO)[C@@H](O)[C@H](O)[C@H]5O)[C@@H](O)[C@H](O)[C@H]4O)C(C)(C)C3CC[C@]12C (some centres not stated)	x	106	x
CCn1c2ccccc2n2c(SCC(=O)Nc3ccc(Cl)cc3)nnc12	n	x	n
CCOC(=O)COc1cccc(-c2nc3ccccc3s2)c1	n	x	n
Cc1ccc(NC(=O)CC(N)C(=O)O)cc1 (configuration not stated)	n	x	n
CCOC(=O)Nc1ccc2c(c1)N(C(=O)CN1CCOCC1)c1ccccc1CC2	x	x	n
Fc1cc(F)c(NC(=S)N2CCOCC2)c(F)c1	n	n	n
O=c1cc(-c2ccc(O)cc2)oc2cc(O[C@@H]3O[C@H](CO)[C@@H](O)[C@H](O)[C@H]3O[C@H]3OC[C@](O)(CO)[C@H]3O)ccc12	n	n	n
SMILES	PD-1 reversal	Shh pathway inh	NOMO-1 viab
CN(c1cccc(NC(=O)c2ccc(CN3CCOCC3)cc2)c1)S(C)(=O)=O	n	x	n
C[C@H](CO)N1C[C@H](C)[C@@H](CN(C)CC2CCCCC2)Oc2c(NC(=O)c3nc4ccccc4s3)cccc2C1=O	n	n	108
CCn1c(SCC(=O)Nc2ccc(Br)cc2C)nnc1-c1ccccc1F	n	x	n
CS(=O)(=O)N(CC(=O)Nc1ccc(Br)cc1F)c1ccccc1Cl	n	x	n
Cc1cccc(N=Cc2c(Nc3cccc(C)c3)nc3ccccn3c2=O)c1	n	n	n
C[C@@H]1CN([C@@H](C)CO)C(=O)c2cccc(NS(=O)(=O)c3ccc(Cl)cc3)c2O[C@@H]1CN(C)S(=O)(=O)c1cccs1	n	n	84.8
O=C(CSc1nnc(-c2ccc(Br)cc2)o1)Nc1cccc(C(=O)N2CCOCC2)c1	x	x	n
O[C@H]1C=C2CCN3Cc4cc5c(cc4C(C23)[C@@H]1O)OCO5 (some centres not stated)	x	99	110
COc1ccc(NC(=O)C2=C(C)NC(=O)NC2c2cc(OC)ccc2OC)c(OC)c1 (configuration not stated)	n	x	n
CCN(CCS(=O)(=O)c1ccccc1)S(=O)(=O)c1ccc(C)cc1	n	n	n
C[C@@H]1CN([C@@H](C)CO)C(=O)Cc2cc(NC(=O)Cc3ccccc3)ccc2O[C@@H]1CN(C)Cc1ccc(Cl)c(Cl)c1	n	x	108
COc1ccc(NC(=O)C2CC=CCC2C(=O)Nc2ccccc2Cl)cc1 (configuration not stated)	n	x	n
COc1ccc(NC(=O)C(=O)NCC(=O)Nc2ccccc2OC)cc1	x	x	n
C[C@H]1CN([C@@H](C)CO)C(=O)c2cc(NC(=O)Nc3ccc4c(c3)OCO4)ccc2O[C@H]1CN(C)Cc1ccc(C(=O)Nc2ccccc2N)cc1	n	x	n
O=C(CSC1CC(=O)N(c2ccccc2)C1=O)Nc1ccc(Cl)c(Cl)c1 (configuration not stated)	x	x	n

Assay outcomes: PubChem, Broad Institute
